Calls of active or inactive are those of the source. The calls were made as follows: active = hit-call score of the fitted dose curve at least 0.9, where 1 is the maximum; inactive = score below 0.9.
How the values were obtained:
Conditions in all cases: mRNA level, 48 h; actives raise or lower the signal
[1] = read-out: Early growth response protein 1 (EGR1) transcription factor, EGR1 (gene 1958); assay: LTEA_HepaRG_EGR1: Life Technologies and Expression Analysis (LTEA) Assay for Early growth response protein 1 (EGR1) transcription factor using HepaRG (AID 2283490)
Summary of the method: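 Differentiated human HepaRG cells in serum-free induction medium were exposed in duplicate for 48 h to eight concentrations (top 100 uM, half-log steps) in 0.5% DMSO. EGR1 mRNA was quantified by qRT-PCR, normalized to ACTB, GAPDH and POLR2A, and fitted bidirectionally versus DMSO.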

[2] = read-out: Ezrin (EZR), EZR (gene 7430); assay: LTEA_HepaRG_EZR: Life Technologies and Expression Analysis (LTEA) Assay for Ezrin (EZR) using HepaRG (AID 2283491)
Summary of the method: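 Gain or loss of EZR mRNA is scored relative to 0.5% DMSO in human HepaRG cultures treated 48 h with test chemicals in duplicate, eight half-log concentrations from 100 uM.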

[3] = read-out: Cytochrome P450 3A7 (Homo sapiens) (UniProt P24462); assay: LTEA_HepaRG_CYP3A7: Life Technologies and Expression Analysis (LTEA) Assay for CYP3A7 using HepaRG (AID 2283492)
Summary of the method: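 Differentiated HepaRG cells in serum-free induction medium exposed 48 h in duplicate to 8-point half-log series from 100 uM top in 0.5% DMSO. CYP3A7 mRNA by qRT-PCR, normalized to ACTB/GAPDH/POLR2A, bidirectional fit versus DMSO.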

CYP3A5 (gene 1577) = assay: LTEA_HepaRG_CYP3A5: Life Technologies and Expression Analysis (LTEA) Assay for CYP3A5 using HepaRG (AID 2283493)
Summary of the method: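 HepaRG plated 48 h, switched to serum-free induction medium, chemicals added 48 h (max 100 uM, half-log, 0.5% DMSO). RNA isolated; CYP3A5 by TaqMan qRT-PCR. Gain/loss vs DMSO.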

[4] = read-out: Fatty Acid-Binding Protein 1 (FABP1), FABP1 (gene 2168); assay: LTEA_HepaRG_FABP1: Life Technologies and Expression Analysis (LTEA) Assay for Fatty Acid-Binding Protein 1 (FABP1) using HepaRG (AID 2283494)
Summary of the method: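 Differentiated human HepaRG cells were exposed in duplicate for 48 h in serum-free induction medium to 8-point half-log concentration series topping at 100 uM in 0.5% DMSO. FABP1 mRNA measured by TaqMan qRT-PCR, normalized to ACTB/GAPDH/POLR2A; bidirectional fit versus DMSO.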

[5] = read-out: Cytochrome P450 7A1 (Homo sapiens) (UniProt P22680); assay: LTEA_HepaRG_CYP7A1: Life Technologies and Expression Analysis (LTEA) Assay for Cytochrome P450 7A1 (CYP7A1) using HepaRG (AID 2283496)
Summary of the method: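 HepaRG cells plated 48 h, then switched to serum-free induction medium and exposed in duplicate for 48 h to 8-point half-log series from 100 uM in 0.5% DMSO. CYP7A1 mRNA by qRT-PCR (TaqMan), normalized to ACTB/GAPDH/POLR2A; bidirectional fit versus DMSO.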

[6] = read-out: Glutamate-cysteine ligase catalytic (GCLC), GCLC (gene 2729); assay: LTEA_HepaRG_GCLC: Life Technologies and Expression Analysis (LTEA) Assay for Glutamate-cysteine ligase catalytic (GCLC) using HepaRG (AID 2283498)
Summary of the method: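 Differentiated human HepaRG cells, plated 48 h then switched to serum-free induction medium, were exposed in duplicate for 48 h to 8 half-log concentrations topping at 100 uM in 0.5% DMSO. GCLC mRNA was quantified by qRT-PCR against ACTB, GAPDH and POLR2A.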

[7] = read-out: growth arrest and DNA damage 45 (GADD45G), GADD45G (gene 10912); assay: LTEA_HepaRG_GADD45G: Life Technologies and Expression Analysis (LTEA) Assay for growth arrest and DNA damage 45 (GADD45G) using HepaRG (AID 2283499)
Summary of the method: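 Differentiated human HepaRG cells, 48 h post-plating, exposed 48 h in serum-free induction medium to 8 half-log concentrations (top 100 uM, 0.5% DMSO) in duplicate. GADD45G mRNA measured by Fluidigm TaqMan qRT-PCR, normalized to ACTB, GAPDH, POLR2A; bidirectional fit versus DMSO.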

[8] = read-out: Glutamate-cysteine ligase regulatory (GCLM), GCLM (gene 2730); assay: LTEA_HepaRG_GCLM: Life Technologies and Expression Analysis (LTEA) Assay for Glutamate-cysteine ligase regulatory (GCLM) using HepaRG (AID 2283500)
Summary of the method: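 Cells were plated, cultured 48 h, switched to serum-free induction medium, then dosed in duplicate for 48 h at eight half-log concentrations up to 100 uM. RNA was then profiled by qRT-PCR; gain or loss versus DMSO was fitted.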

[9] = read-out: Glutathione S-transferase M3 (GSTM3), GSTM3 (gene 2947); assay: LTEA_HepaRG_GSTM3: Life Technologies and Expression Analysis (LTEA) Assay for Glutathione S-transferase M3 (GSTM3) using HepaRG (AID 2283501)
Summary of the method: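 Differentiated human HepaRG cells were exposed in duplicate for 48 h in serum-free induction medium, 8 points from 100 uM top in half-log steps, 0.5% DMSO. GSTM3 mRNA was measured by TaqMan qRT-PCR, normalized to ACTB, GAPDH and POLR2A; bidirectional fit versus DMSO.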

[10] = read-out: Heat shock 70 kDa protein 1 (HSPA1A), gene 3303; assay: LTEA_HepaRG_HSPA1A: Life Technologies and Expression Analysis (LTEA) Assay for Heat shock 70 kDa protein 1 (HSPA1A) using HepaRG (AID 2283502)
Summary of the method: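 Readout is HSPA1A transcript level by microfluidic qRT-PCR, normalized to three housekeeping genes and analysed for gain or loss of signal relative to 0.5% DMSO. Human HepaRG cultures received test chemicals for 48 h at up to 100 uM.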

[11] = read-out: 3-Hydroxy-3-Methylglutaryl-CoA Synthase 2 (HMGCS2), HMGCS2 (gene 3158); assay: LTEA_HepaRG_HMGCS2: Life Technologies and Expression Analysis (LTEA) Assay for 3-Hydroxy-3-Methylglutaryl-CoA Synthase 2 (HMGCS2) using HepaRG (AID 2283504)
Summary of the method: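 Human HepaRG cells in serum-free induction medium were exposed in duplicate for 48 h to 8-point half-log series from 100 uM top in 0.5% DMSO. HMGCS2 mRNA measured by TaqMan qRT-PCR, normalised to ACTB, GAPDH, POLR2A; bidirectional fit versus DMSO.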

HGF (gene 3082) = assay: LTEA_HepaRG_HGF: Life Technologies and Expression Analysis (LTEA) Assay for Hepatocyte Growth Facto (HGF) using HepaRG (AID 2283505)
Summary of the method: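 Differentiated HepaRG cells in serum-free induction medium exposed 48 h in duplicate, 8 half-log concentrations from 100 uM in 0.5% DMSO. HGF mRNA by qRT-PCR, normalised to ACTB, GAPDH, POLR2A; bidirectional fitting.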

[12] = read-out: Insulin Like Growth Factor 1 (IGF1), IGF1 (gene 3479); assay: LTEA_HepaRG_IGF1: Life Technologies and Expression Analysis (LTEA) Assay for Insulin Like Growth Factor 1 (IGF1) using HepaRG (AID 2283506)
Summary of the method: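 HepaRG, plated 48 h, then switched to serum-free induction media; test chemical 8-pt half-log from 100 uM (0.5% DMSO), duplicate, 48 h. Lysis in RLT, TaqMan qRT-PCR, norm. ACTB/GAPDH/POLR2A. Bidirectional fit vs DMSO.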

[13] = read-out: Insulin-like growth factor-binding protein 1 (IGFBP1), IGFBP1 (gene 3484); assay: LTEA_HepaRG_IGFBP1: Life Technologies and Expression Analysis (LTEA) Assay for Insulin-like growth factor-binding protein 1 (IGFBP1) using HepaRG (AID 2283508)
Summary of the method: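 HepaRG cells, plated 48 h then switched to serum-free induction medium, exposed in duplicate for 48 h to 8-point half-log series from 100 uM in 0.5% DMSO. mRNA measured by qRT-PCR, normalized to ACTB/GAPDH/POLR2A; bidirectional fit versus DMSO.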

[14] = read-out: Interleukin 6 Receptor (IL6R), IL6R (gene 3570); assay: LTEA_HepaRG_IL6R: Life Technologies and Expression Analysis (LTEA) Assay for Interleukin 6 Receptor (IL6R) using HepaRG (AID 2283510)
Summary of the method: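 Readout is IL6R transcript level by TaqMan qRT-PCR, normalized to three housekeeping genes and fitted bidirectionally against 0.5% DMSO controls. Human HepaRG cells received chemicals for 48 h in serum-free induction medium, highest concentration 100 uM.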

[15] = read-out: Pro-epidermal growth factor (Homo sapiens) (UniProt P01133); assay: LTEA_HepaRG_EGF: Life Technologies and Expression Analysis (LTEA) Assay for Epidermal growth factor (EGF) using HepaRG (AID 2283489)
Summary of the method: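 HepaRG cells (~100,000/well, 48 h pre-culture) exposed in duplicate for 48 h in serum-free induction medium to 8 half-log concentrations up to 100 uM in 0.5% DMSO. EGF mRNA by qRT-PCR, normalized to ACTB/GAPDH/POLR2A; bidirectional fit versus DMSO.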

[16] = read-out: Intercellular Adhesion Molecule 1 (ICAM1), ICAM1 (gene 3383); assay: LTEA_HepaRG_ICAM1: Life Technologies and Expression Analysis (LTEA) Assay for Intercellular Adhesion Molecule 1 (ICAM1) using HepaRG (AID 2283507)
Summary of the method: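 Differentiated human HepaRG cells in serum-free induction medium exposed 48 h in duplicate to 8 half-log concentrations (top 100 uM, 0.5% DMSO). ICAM1 mRNA quantified by TaqMan qRT-PCR, normalized to ACTB, GAPDH and POLR2A; bidirectional fitting versus DMSO.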

Measured: AC50

Sequence of Cytochrome P450 3A7 (Homo sapiens) (P24462 whole entry, looked up): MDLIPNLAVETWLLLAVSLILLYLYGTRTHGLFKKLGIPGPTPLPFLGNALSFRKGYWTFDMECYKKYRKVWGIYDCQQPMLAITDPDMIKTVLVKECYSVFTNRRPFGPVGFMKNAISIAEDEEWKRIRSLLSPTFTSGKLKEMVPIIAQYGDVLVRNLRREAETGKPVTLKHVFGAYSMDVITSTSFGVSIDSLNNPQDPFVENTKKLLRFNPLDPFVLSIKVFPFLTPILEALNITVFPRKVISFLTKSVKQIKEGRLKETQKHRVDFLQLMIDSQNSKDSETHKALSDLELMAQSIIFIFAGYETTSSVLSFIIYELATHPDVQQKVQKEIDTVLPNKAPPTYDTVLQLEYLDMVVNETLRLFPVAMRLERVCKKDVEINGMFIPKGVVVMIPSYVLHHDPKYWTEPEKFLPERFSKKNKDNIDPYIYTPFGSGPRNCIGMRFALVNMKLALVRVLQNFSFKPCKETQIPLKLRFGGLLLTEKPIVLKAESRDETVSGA

CCCN(CCC)c1c([N+](=O)[O-])cc(C(C)C)cc1[N+](=O)[O-]
active: [4] 9.92 µM | [5] 50 µM | [8] 9.92 µM | [9] 3.04 µM | [10] 16.7 µM | [12] 71.1 µM
not listed: [15] | [16]
inactive: all other assays above

CC(Cc1ccc(OCC(=O)O)cc1)NCC(O)c1csc(C(F)(F)F)n1 (stereo unspecified)
not listed: [16]
inactive: all other assays above

CC(C)(C)OOC(C)(C)C
not listed: [15] | [16]
inactive: all other assays above

O=P1(N(CCCl)CCCl)NCCCO1 (stereo unspecified)
not listed: [15]
inactive: all other assays above

— PubChem BioAssay (EPA / NIEHS)
